From PubChem
Most compounds without a hit are left out; they make up all but 1.2% or so of the library.
RGS16-Gao: modulators of RGS16 binding to Galphao, primary screen, biochemical, human proteins, multiplexed bead flow cytometry; binding response (% of control), % at 10 µM; Regulator of G-protein signaling 16 (Homo sapiens) + Guanine nucleotide-binding protein …; AID 1441, 2008; 0.38% of 220,000 active; bead-based flow cytometry RGS16-Galphao binding, fluorescence; actives lie on both sides;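 note: Galphao activated by GDP with aluminum fluoride before binding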
Target sequence (O15492 whole entry, looked up): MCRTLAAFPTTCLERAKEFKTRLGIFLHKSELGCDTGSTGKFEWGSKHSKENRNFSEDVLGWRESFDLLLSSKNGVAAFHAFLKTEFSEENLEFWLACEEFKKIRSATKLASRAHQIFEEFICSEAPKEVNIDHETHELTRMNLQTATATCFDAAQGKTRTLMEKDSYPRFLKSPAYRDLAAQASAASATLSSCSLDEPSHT
Target sequence (P09471 whole entry, looked up): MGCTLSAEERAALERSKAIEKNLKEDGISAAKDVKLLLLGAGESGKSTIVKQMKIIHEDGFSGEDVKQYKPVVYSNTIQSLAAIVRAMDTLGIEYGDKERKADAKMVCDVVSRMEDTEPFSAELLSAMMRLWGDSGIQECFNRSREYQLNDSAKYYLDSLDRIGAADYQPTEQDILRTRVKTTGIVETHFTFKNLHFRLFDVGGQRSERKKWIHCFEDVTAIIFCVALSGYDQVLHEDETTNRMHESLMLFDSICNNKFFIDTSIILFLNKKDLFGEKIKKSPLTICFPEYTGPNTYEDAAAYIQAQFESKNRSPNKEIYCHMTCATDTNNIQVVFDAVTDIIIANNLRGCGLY
GSH fluor: compound fluorescence on glutathione beads, profiling panel, artefact control, biophysical, 488/530 nm, flow cytometry. GSH beads flow cytometry, compound fluorescence 488/530 nm; active compounds read high. fluorescence (KMESF) at 10 µM. 0.25% of 190,000 active. AID 1776, 2009; in the data active = fluorescence above about 89;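 note: glutathione beads carrying GST-tagged Bcl family fusion proteins plus one bare bead set; values are compound well signal with DMSO vehicle wells as background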
RGS7-Gao reg: RGS7-Galphao binding modulators, primary screen, biochemical, multiplexed bead flow cytometry | 0.35% of 220,000 active | actives lie on both sides | binding response (% of control), % at 10 µM | AID 1439, 2008; in the data active = binding response below about 49% or above about 150%; inconclusive = no clear call, values can overlap the other calls; inactive = in between;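 note: fluorescent Galphao held in activated GDP-AlF4 state binding bead-coupled RGS7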
Target sequence (P09471 whole entry, looked up): as above
RGS4-Gao reg: modulators of RGS4 binding to Galphao, primary screen, biochemical, multiplexed bead flow cytometry. Guanine nucleotide-binding protein G(o) subunit alpha (Homo sapiens), P09471. actives lie on both sides. binding response (% of control), % at 10 µM. 0.33% of 220,000 active; in the data active = binding response below about 49% or above about 150%; inactive = in between;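 note: fluorescent Galphao activated with aluminum fluoride binding bead-coupled RGS4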
Avidin bead fluor: green autofluorescence of compounds with avidin beads – biophysical, 488/530 nm, flow cytometry, artefact control, profiling panel. compound fluorescence 488/530 nm; active compounds read high. fluorescence (KMESF) at 10 µM. 0.38% of 220,000 active. AID 1775, 2009; in the data active = fluorescence above about 47
RGS8-Gao reg: RGS8-Galphao binding modulators, primary screen, biochemical, multiplexed bead flow cytometry; Guanine nucleotide-binding protein G(o) subunit alpha (Homo sapiens), P09471; actives lie on both sides; response (percent of control binding), % at 10 µM; AID 1423, 2008; 0.34% of 220,000 active; in the data active = response below about 60% or above about 140%; inactive = in between;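 note: Galphao activated as the GDP aluminium fluoride complex binding bead-coupled RGS8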
RGS-Gao: modulators of RGS–Galpha-o binding, primary screen, biochemical, multiplexed beads, flow cytometry, RGS4/7/8/16/19 | shares compounds with RGS16-Gao | multiplexed bead flow cytometry | RGS4–Galpha-o binding response, % at 10 µM | 99% of 1,600 active | AID 1504, 2009;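 note: fluorescently labeled Galpha-o bound to GDP with aluminium fluoride binding biotinylated RGS beads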
Avidin counter: disruption of biotin probe capture by avidin, counter-screen for RGS protein interaction modulators, biochemical, flow cytometry, bead-based; shares compounds with RGS16-Gao; streptavidin beads, fluorescein-biotin binding; inhibition, % at 10 µM; 1,700 tested, under 10 active; AID 1783, 2009;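 active = inhibition above 50%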;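 note: median green fluorescence of gated singlet beads compared with DMSO control wells; 0% = DMSO wells and 100% = complete loss of bead fluorescence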
RGS8-Gao confirm: RGS8-Galphao binding modulators, confirmation, biochemical, multiplexed bead flow cytometry, single concentration; bead-based flow cytometry RGS8-Galphao binding, fluorescence; actives lie on both sides; shares compounds with RGS16-Gao; 3% of 1,700 active; binding response (% of control), % at 10 µM; in the data active = binding response below about 72% or above about 130%; inactive = in between;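 note: Galphao activated as GDP AlF4 complex before binding bead RGS8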
RGS7-Gao confirm: RGS7-Galphao binding modulators, confirmation, biochemical, multiplexed bead flow cytometry, single concentration. response (percent of control binding), % at 10 µM. shares compounds with RGS16-Gao. 7.8% of 1,700 active. bead-based flow cytometry RGS7-Galphao binding; actives lie on both sides. AID 1837, 2009; in the data active = response below about 75% or above about 130%; inactive = in between;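 note: fluorescent Galphao activated with GDP and aluminum fluoride binding bead-coupled RGS7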
RGS16-Gao conf: modulators of RGS16-Galphao protein binding, confirmation, biochemical, single concentration, multiplexed bead flow cytometry. shares compounds with RGS16-Gao. bead-based flow cytometry; actives lie on both sides. response (% of control binding), % at 10 µM. 4% of 1,700 active. AID 1838, 2009; in the data active = response below about 74% or above about 130%; inactive = in between;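 note: Galphao activated as the GDP aluminium fluoride complex binding bead-coupled RGS16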
RGS4-Gao confirm: modulators of RGS4-Galphao protein binding, confirmation, biochemical, single concentration, multiplexed bead flow cytometry; shares compounds with RGS16-Gao; actives lie on both sides; binding response (% of control), % at 10 µM; 4% of 1,700 active; AID 1840, 2009; in the data active = binding response below about 74% or above about 130%; inactive = in between
RGS19-Gao conf: regulators of RGS19-Galphao binding, confirmation, biochemical, single point, multiplexed bead flow cytometry. shares compounds with RGS16-Gao. bead-based flow cytometry RGS19-Galphao binding; actives lie on both sides. response (percent of control binding), % at 10 µM. 5% of 1,700 active. AID 1841, 2009; in the data active = response below about 50% or above about 160%; inactive = in between;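 note: 100% = no compound control and 0% = blank background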
The depositor's hits bear a star; [ ] = dose if it differs, or a comment. Unless noted, the rule behind the calls is not given here.

Screening CC(=O)NCCc1nc2ccccc2n1CCc1ccccc1 returned RGS16-Gao 54, GSH fluor 30, RGS7-Gao reg 99, RGS4-Gao reg 102, Avidin bead fluor 6 and RGS8-Gao reg 93.
Screening Cc1cccc2sc(NC(=O)[C@@H]3CCCN3C(=O)c3cccs3)nc12 returned RGS16-Gao 211*[activator], GSH fluor 16, RGS7-Gao reg 111, RGS4-Gao reg 101, Avidin bead fluor 7, RGS8-Gao reg 131, RGS-Gao 101*, Avidin counter -3, RGS8-Gao confirm 100, RGS7-Gao confirm 96, RGS16-Gao conf 100, RGS4-Gao confirm 97 and RGS19-Gao conf 101.
Screening O=C(NCCSCc1ccc(Cl)cc1Cl)c1ccc(CN2CCOCC2)cc1 returned RGS16-Gao -10*, GSH fluor 10, RGS7-Gao reg -2.0*, RGS4-Gao reg -21*, Avidin bead fluor -1, RGS8-Gao reg 13*, Avidin counter 1, RGS8-Gao confirm 99, RGS7-Gao confirm 100, RGS16-Gao conf 99, RGS4-Gao confirm 99 and RGS19-Gao conf 108.
Screening O=C(CN1CCOCC1)N1CCN(c2ccc3ccccc3n2)CC1 returned RGS16-Gao 109, GSH fluor 17, RGS7-Gao reg 103, RGS4-Gao reg 103, Avidin bead fluor 6 and RGS8-Gao reg 103.
Screening Nc1nc(N2CCN(C(c3ccccc3)c3ccccc3)CC2)n[nH]1 returned RGS16-Gao 91, GSH fluor 11, RGS7-Gao reg 39*, RGS4-Gao reg 82, Avidin bead fluor 2, RGS8-Gao reg 57*, RGS-Gao 82*, Avidin counter 3, RGS8-Gao confirm 100, RGS7-Gao confirm 88, RGS16-Gao conf 95, RGS4-Gao confirm 94 and RGS19-Gao conf 86.
`Cc1cc(NC(=O)C2CCCCC2)n(-c2nc3ccccc3[nH]2)n1` gave RGS16-Gao 102, GSH fluor 10, RGS7-Gao reg 99, RGS4-Gao reg 101, Avidin bead fluor 9 and RGS8-Gao reg 100.
`COc1cccc(OC)c1OCCCN1CCOCC1` gave RGS16-Gao 104, GSH fluor 16, RGS7-Gao reg 99, RGS4-Gao reg 102, Avidin bead fluor 11 and RGS8-Gao reg 101.
Screening O=C(Nc1ccnc(-c2cccnc2)n1)c1cccs1 returned RGS16-Gao 102, GSH fluor 14, RGS7-Gao reg 100, RGS4-Gao reg 99, Avidin bead fluor 9 and RGS8-Gao reg 99.
For COc1ccc(Cc2[nH]n3c(=O)c(Cl)c(C)nc3c2-c2ccccc2)cc1 the results were RGS16-Gao 103, GSH fluor 14, RGS7-Gao reg 99, RGS4-Gao reg 98, Avidin bead fluor 8 and RGS8-Gao reg 99.
Screening CS(=O)(=O)N1CC(C(=O)O)Oc2ccc(CC(=O)O)cc21 (centres undefined) returned RGS16-Gao 101, GSH fluor 11, RGS7-Gao reg 93, RGS4-Gao reg 99, Avidin bead fluor 7 and RGS8-Gao reg 96.
For O=C(CN1CCc2ccccc2C1)Nc1ccc(Br)cc1 the results were RGS16-Gao 362, GSH fluor 54, RGS7-Gao reg 111, RGS4-Gao reg 120, Avidin bead fluor 3, RGS8-Gao reg 146*[activator], RGS-Gao 120*, Avidin counter 2, RGS8-Gao confirm 100, RGS7-Gao confirm 94, RGS16-Gao conf 100, RGS4-Gao confirm 99 and RGS19-Gao conf 104.
Screening OC(c1ccc(Cl)cc1)C(O)c1nc2ccccc2[nH]1 (centres undefined) returned RGS16-Gao 303, GSH fluor 60, RGS7-Gao reg 109, RGS4-Gao reg 121, Avidin bead fluor 4, RGS8-Gao reg 141*[activator] and RGS-Gao 121*.
For c1ccc(CCc2nc3ccccc3[nH]2)cc1 the results were RGS16-Gao 100, GSH fluor 11, RGS7-Gao reg 93, RGS4-Gao reg 91, Avidin bead fluor 11 and RGS8-Gao reg 95.
CCNc1ccc(S(=O)(=O)N(C)C)cc1NCC(=O)Nc1ccc(F)c(Cl)c1 was read as RGS16-Gao 25*, GSH fluor 7, RGS7-Gao reg 101, RGS4-Gao reg 106, Avidin bead fluor 8, RGS8-Gao reg 83, RGS-Gao 106*, Avidin counter 0, RGS8-Gao confirm 107, RGS7-Gao confirm 105, RGS16-Gao conf 112, RGS4-Gao confirm 105 and RGS19-Gao conf 112.
